Test results from ChEMBL document CHEMBL4513216, “Probing the Open Global Health Chemical Diversity Library for Multistage-Active Starting Points for Next-Generation Antimalarials” (ACS Infect Dis, 2020).
Screen size: about 69,000 compounds; about 8,600 (12%) showed an effect of 50% or more. The full list was thinned out, with strong results kept by preference.

test system: Plasmodium berghei; experiment: Screen against P. berghei liver stage (PbLuc), transformed with Luciferase, at 10uM; type: functional, HepG2; conditions: tested at 10 uM

| SMILES | INHIBITION |
| --- | --- |
| O=C(Cn1nc2c(cc1=O)CCCC2)NC(C(=O)O)c1ccccc1 (centres undefined) | 69.8% |
| Fc1ccc2[nH]c3c(c2c1)CCN1C(c2ccncc2)N2CCC31CC2 (centres undefined) | -62.4% |
| CCn1cc(NC(=O)NCC(C)O)cn1 (centres undefined) | 13.1% |
| CN(Cc1ccncc1)C1COC2(CCN(Cc3ccco3)CC2)C1 (centres undefined) | 59% |
| CCn1nc(C)c2nc(C(C)C)nc(N3CCN(C)CC3)c21 | -10.1% |
| CCOc1ccccc1N1CCN(C(=O)c2cc[nH]n2)CC1 | 44.1% |
| CN(C)CCNC(=O)c1cc(-c2cnc(N3CCOCC3)nc2)cn1C | 19.4% |
| O=C(c1ccnc(C2CCNCC2)c1)N1CCCC1 | 7.43% |
| CN(C)c1ccc(CC2CCCN(c3cnccn3)C2)nn1 (centres undefined) | -14.2% |
| CCOC(=O)C1CCN(C(=O)c2cc(Br)ccc2-n2cnnn2)CC1 | 17.6% |
| Cn1ccc(C(=O)N2CCOC(c3ccccc3)C2)cc1=O (centres undefined) | 50.5% |
| CC(C)(C)c1nnc(CN2CCCC2Cn2cncn2)o1 (centres undefined) | 32.707% |
| Cn1cnc(S(=O)(=O)N2C[C@H]3CC[C@@H](C2)N(Cc2cscn2)C3=O)c1 | 10.5% |
| COc1ccccc1C(=O)N1Cc2cc(C)ccc2OCC1CN(C)C (centres undefined) | 60.3% |
| CCc1nnc2n1CCN(C(=O)c1ccc(C)c(S(N)(=O)=O)c1)C2 | 36.8% |
| COCCn1c2c(ccc1=O)CC(NC(=O)c1cscn1)CC2 (centres undefined) | 70.2% |
| CS(=O)(=O)Cc1nc(CN2CCOc3ccccc3C2)cs1 | 7.31% |
| O=C(c1cscn1)N1CCc2c(COCC3CC3)cncc2C1 | 58.4% |
| CN(C)c1cnn(CC(=O)N2CCCCCC2)c(=O)c1 | 15.4% |
| O=C(Nc1c(N2CCCC2)cccc1N1CCCC1)c1ccccn1 | 55.4% |
| COc1ccccc1CC(=O)N1CCC(NCc2ccccn2)CC1 | 46.3% |
| CCOC(=O)CNC(=O)NCc1cccn1Cc1cccc(C)c1 | 45.8% |

| SMILES | INHIBITION |
| --- | --- |
| CC(NC(=O)CCn1cccn1)c1ccc2c(c1)OCCO2 (centres undefined) | 22.3% |
| O=C(NC1CC1)N1CC[C@H]2[C@H]1CCN2c1ncccn1 | -4.82% |
| Cc1cc(C)n(CCN(C)Cc2c[nH]nc2-c2ccc3c(c2)OCO3)n1 | 26.7% |
| CN(Cc1ccccc1C#N)C1CCN(CCc2ccccn2)CC1 | -52.5% |
| Cn1nccc1CCC(=O)N1CCOC(c2cnccn2)C1 (centres undefined) | 2.71% |
| Cc1cccc(NC(=O)N2CCN(Cc3noc(C4CC4)n3)CC2)c1 | 46.2% |
| CCOc1cccc2c1OCC(=O)N(c1ccc(N(C)C)cc1)C2 | 45.5% |
| CCC[C@H]1CN(Cc2cscn2)C[C@@H]1NC(=O)C1(COC)CCC1 | 48.5% |
| CCNC(=O)[C@@H]1C[C@@H](NC(=O)c2cc(C)on2)CN1Cc1ccccn1 | 54.8% |
| CC(=O)N1CCN(c2cc(CCN)nc(C3CC3)n2)CC1 | 3.91% |
| CNC(=O)[C@@H]1CC[C@@H]2[C@@H](CCN2Cc2ccccc2F)O1 | 0.804% |
| Cc1cccc(-c2nc(N)nc3c2CN(C(=O)c2ccncn2)C3C)c1 (centres undefined) | 19.9% |
| O=C(Nc1ccc(-c2ccccc2)cc1)N1C[C@@H]2CNC[C@]2(C(=O)O)C1 | 41.5% |
| CC(C(=O)NCc1ccnc(N2CCCC2)c1)n1cccn1 (centres undefined) | 13.275% |
| CCc1ncc2c(n1)CN(C(=O)CNC(=O)c1ccccc1)C2 | 30.3% |
| COc1ccc(CN(C)Cc2ccnc(C3CCCO3)n2)cc1 (centres undefined) | 21.95% |
| CCNC(=O)[C@@H]1C[C@H](N)CN1c1cc(CC)nc(N(C)C)n1 | -69.6% |
| CC(C)CCNC(=O)CNC(=O)N1CCc2c([nH]c3ccc(Cl)cc23)C1 | -2.13% |
| Cc1cccc(CN2C[C@@H]3CN(Cc4ccoc4)CCO[C@@H]3C2)n1 | 23.3% |
| Cn1nc(C(=O)NCc2ccc(F)cc2)c2c1CCS(=O)(=O)C2 | 21.7% |
| CCOC1CCC2(CCN(C(=O)c3csnn3)CC2)c2ccccc21 (centres undefined) | 56.4% |
| COc1ccc(NC(=O)C2CC2)cc1OCc1cccnc1 | 34.1% |

| SMILES | INHIBITION |
| --- | --- |
| c1cnc2c(CN3CCCCC3c3ccncn3)cnn2c1 (centres undefined) | 16.5% |
| CCOc1ccc2c(c1)CN(Cc1nc3c(cnn3C)c(=O)[nH]1)CC2 | 48.2% |
| Cn1ncc2c(NCC3CCS(=O)(=O)C3)nc(-c3ccncc3)nc21 (centres undefined) | 15.1% |
| C[C@@H](NC(=O)c1cccnc1)c1onc(-c2ccccc2)c1C(=O)O | 7.5% |
| CSCCc1nc(-c2ccc3c(c2)OCO3)n(C)n1 | 25.9% |
| CNC(=O)c1nc(CC(=O)Nc2ccc3cc[nH]c3c2)no1 | 30.5% |
| CN(C)c1cncc(C2CCN(CC(N)=O)CC2)n1 | 31.6% |
| CN(CCc1noc(C2CC2)n1)C(=O)CN1C(=O)COc2ccccc21 | -37.9% |
| Cc1ccccc1C(=O)NC[C@@H]1CCN(C(=O)CN2CCCC2)C[C@H]1O | 44.3% |
| Cc1cc2nc(C(C)C)cc(N3CCC(Oc4ncccn4)CC3)n2n1 | -17.1% |
| CCCN1CC2(CCN(c3ccc(C(C)=O)cn3)CC2)CC1C(=O)O (centres undefined) | -12.5% |
| Cc1noc2nc3c(c(C(=O)/N=c4\[nH]ncs4)c12)CCC3 | 32.8% |
| COCC(=O)N1CCCCC1c1nc(N(C)C)ncc1-c1cc(C)no1 (centres undefined) | 17.435% |
| CN1CC2(CCCN(Cc3cccc(Oc4ccccc4)c3)C2)OC1=O (centres undefined) | 42.5% |
| CC(C)c1nc(CN(C)C2CCCN(c3cccnn3)C2)no1 (centres undefined) | 18.2% |
| CCc1nc(C)c(C(=O)NCCN2CCC(C)CC2)s1 | 15.6% |
| O=C(CCCN1CCCCC1)N[C@H](C(=O)O)c1cccc(F)c1F | 34.5% |
| Cc1ocnc1C(=O)N1CC[C@@]2(O)CCN(C(=O)N3CCCC3)C[C@H]2C1 | 36.5% |
| c1csc(-c2noc(C3CNC3)n2)c1 | 58.1% |
| CC(C)n1[nH]c(=O)c2c1NC(=O)CC2c1cccc(Br)c1 (centres undefined) | -6.61% |
| CC(C)c1nccn1C1CCCN(C(=O)CCNS(C)(=O)=O)C1 (centres undefined) | 36.1% |
| O=C(c1ccc(Br)cc1F)N1CCc2ccncc21 | -4.91% |

| SMILES | INHIBITION |
| --- | --- |
| CN(Cc1cccc(OC(F)(F)F)c1)C(=O)c1ccncc1F | 39.4% |
| CC(C)OCc1ncn2c1CN(Cc1ccc(F)cc1)CCC2 | 9.67% |
| O=C(c1ccc(C2CCCN2C(=O)c2ccc[nH]2)s1)N1CCSCC1 (centres undefined) | -32.2% |
| CCC(CNC(=O)Cc1c(C)noc1C)N1CCCC1 (centres undefined) | 57.3% |
| COCC1CN(C(=O)COc2ccccc2C)Cc2ncn(C)c21 (centres undefined) | -9.42% |
| CCOc1ccc(C2c3c(N)nc(SC)nc3N=C3COC(=O)C32)cc1 (centres undefined) | -44.5% |
| O=C(NCc1ccccn1)Nc1cc(C(F)(F)F)c[nH]c1=O | 57.2% |
| C[C@@H]1CN(C2Cc3ccccc3C2)CC[C@@]1(O)C1CCOCC1 | 10.2% |
| CC1(C)OC(=O)N(CCCC(=O)c2ccc(F)cc2)C1=O | -4.12% |
| COC(=O)C1=C(C)N=C2SCC(=O)N2C1c1cn(C)nc1C (centres undefined) | 12.6% |
| Cc1nc(=O)c2ccccc2n1C1=CCN(CC(=O)NC(C)C)CC1 | 23.9% |
| Cn1ncc(C2CC(=O)NCc3nc4ccccn4c32)c1C1CC1 (centres undefined) | 17.6% |
| Cc1ccc(CN(C)C(=O)CN2CCCCC2Cn2cncn2)o1 (centres undefined) | 40.5% |
| CC(c1ccon1)N(C)S(=O)(=O)NCc1ccccc1 (centres undefined) | 50.9% |
| CN(C)c1nc2c(c(N3CCc4ccccc4C3)n1)CCNC2 | 66.7% |
| COc1ccc(CCC2CCCN(CC(=O)O)C2)cc1 (centres undefined) | 23.9% |
| CCN(CC1CN(Cc2ccn(C(C)C)n2)CCO1)c1cccnn1 (centres undefined) | 54.3% |
| Cc1ccc(CN2CCCC(c3nn(C)c4nccnc34)C2)s1 (centres undefined) | 37.6% |
| COc1ccc(-c2cc(C3CC3)c(C#N)c(N)n2)cc1F | -60.9% |
| CC(C)Cc1noc(CN(C)C(=O)CCNC(=O)c2ccccc2F)n1 | 51.5% |
| Cc1nn(C)c2c(N3CCCC3)nc(C3CC3)nc12 | 34.5% |
| CS(=O)(=O)N1CCC(NC(=O)COc2ccc(Cl)cc2)CC1 | -61.4% |

| SMILES | INHIBITION |
| --- | --- |
| Cc1nnc2ccc(N3CCC(C(=O)Nc4nccs4)CC3)nn12 | 39.3% |
| COC(=O)c1cccc2nc([C@H]3CCN(Cc4ccccc4F)C3)oc12 | -61.5% |
| c1cc(CN2CCO[C@H]3[C@H](OCC4CCCC4)CC[C@@H]32)ccn1 | 62.6% |
| CC(C)C1CN(C(=O)c2cc(=O)[nH]c(=O)[nH]2)CCCN1CC1CC1 (centres undefined) | 74.8% |
| O=C1CCCN1CCC1CCCCN1C(=O)c1ccc(SCCO)cc1 (centres undefined) | 58.2% |
| COCCOCC(=O)N1CCC(c2ccccc2F)C1 (centres undefined) | -112% |
| OCCCN1CCOC(c2ccc(F)cc2)C1 (centres undefined) | 30.2% |
| CC(C)Nc1nc(C(=O)Nc2ccccn2)cs1 | -42.1% |
| Cn1cc(CN2C[C@@H]3CN(Cc4ccoc4)CCO[C@@H]3C2)cn1 | 7.11% |
| Cc1ocnc1C(=O)Nc1ccc(-c2nnc(N(C)C)o2)cc1 | -128% |
| CC1CN(CC(=O)NCCc2ccccc2)CCN1c1nccs1 (centres undefined) | 33.7% |
| O=C(C1CCOCC1)N1CCO[C@@H]2[C@@H](OCc3ccncc3)CC[C@@H]21 | 23.6% |
| CCCc1noc(CCC(=O)Nc2cc(C(F)(F)F)c[nH]c2=O)n1 | 52.2% |
| N#Cc1cccc(CN2CCn3cc(Cn4cccn4)nc3C2)c1 | 58.8% |
| Cc1ccc(OCC(=O)NC2(C#N)CCSCC2)cc1C | 41.4% |
| CCN1C[C@H]2[C@@H](C1)N(S(=O)(=O)c1ccccc1)CC[C@H]2OC | 41.6% |
| CCc1c(C)nc2cc(-c3nccn3C)nn2c1N1CCCC(CO)C1 (centres undefined) | 10.62% |
| CCN(Cc1c(F)cccc1F)Cn1nc(C)c2c(C)onc2c1=O | 12.7% |
| COCC(NC(=O)c1cc[nH]n1)c1cccc(C(F)(F)F)c1 (centres undefined) | 42.6% |
| CC(CO)NC(=O)c1ccc(NCc2ccccc2)cc1 (centres undefined) | 19.8% |
| CC(O)CN1CCN(CCOCC(F)(F)F)CC1 (centres undefined) | -21.2% |
